# From PubChem BioAssay AID1159580 (chemical genetic matrix, 2015)
# Screen size: about 5,500 compounds; about 2,000 (36%) were called active. Inconclusive results (about 18%) are left out. No stated cut-off is given here; in the data, active means normalized growth mostly below about 0.91 (no sharp cut-off); inconclusive means no clear call, values can overlap the other calls; inactive means mostly above about 0.92. Some of the results follow.
# Assay: chemical genetic growth profiling, strain panel (AID 1159580);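 further: tested at 20 µM; growth read once vehicle control cultures reached saturation at 30 °C; 1 = growth at the plate median or of vehicle wells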
# Settings: growth OD
compound,measurement,setting,value
CC(Cc1cccc(C(F)(F)F)c1)NCCOC(=O)c1ccccc1 (configuration not stated),normalized growth,"S. cerevisiae deletion strains, locus YJR075W, strain HOC1, stronger effect = lower value",0.886 (inactive)
same,normalized growth,"S. cerevisiae deletion strains, locus YKL009W, strain mrt4, stronger effect = lower value",0.974 (inactive)
same,normalized growth,"S. cerevisiae deletion strains, locus YKL068W, stronger effect = lower value",1.01 (inactive)
same,normalized growth,"S. cerevisiae deletion strains, locus YKL085W, strain MDH1 (second series), stronger effect = lower value",0.998 (inactive)
same,normalized growth,"S. cerevisiae deletion strains, locus YKL085W, strain MDH1, stronger effect = lower value",0.998 (inactive)
same,normalized growth,"S. cerevisiae deletion strains, locus YKL160W, strain elf1, stronger effect = lower value",0.946 (inactive)
same,normalized growth,"S. cerevisiae deletion strains, locus YKL190W, strain CNB1, stronger effect = lower value",0.982 (inactive)
same,normalized growth,"S. cerevisiae deletion strains, locus YKR001C, strain vps1, stronger effect = lower value",1.03 (inactive)
same,normalized growth,"S. cerevisiae deletion strains, locus YKR026C, strain gcn3, stronger effect = lower value",0.987 (inactive)
same,normalized growth,"S. cerevisiae deletion strains, locus YKR091W, strain srl3, stronger effect = lower value",1 (inactive)
same,normalized growth,"S. cerevisiae deletion strains, locus YLL001W, strain dnm1, stronger effect = lower value",0.935 (inactive)
same,normalized growth,"S. cerevisiae deletion strains, locus YLL026W, stronger effect = lower value",0.933 (inactive)
same,normalized growth,"S. cerevisiae deletion strains, locus YLL041C, strain sdh2, stronger effect = lower value",0.993 (inactive)
same,normalized growth,"S. cerevisiae deletion strains, locus YLR027C, strain aat2, stronger effect = lower value",0.93 (inactive)
same,normalized growth,"S. cerevisiae deletion strains, locus YLR039C, strain RIC1, stronger effect = lower value",1.02 (inactive)
same,normalized growth,"S. cerevisiae deletion strains, locus YLR058C, strain SHM2, stronger effect = lower value",0.967 (inactive)
same,normalized growth,"S. cerevisiae deletion strains, locus YLR102C, strain apc9, stronger effect = lower value",1.02 (inactive)
same,normalized growth,"S. cerevisiae deletion strains, locus YLR113W, strain HOG1, stronger effect = lower value",1 (inactive)
same,normalized growth,"S. cerevisiae deletion strains, locus YLR221C, strain rsa3, stronger effect = lower value",0.956 (inactive)
same,normalized growth,"S. cerevisiae deletion strains, locus YLR258W, strain gsy2, stronger effect = lower value",0.974 (inactive)
same,normalized growth,"S. cerevisiae deletion strains, locus YLR262C, strain YPT6 (second series), stronger effect = lower value",0.785 (active)
same,normalized growth,"S. cerevisiae deletion strains, locus YLR262C, strain YPT6, stronger effect = lower value",1.01 (inactive)
same,normalized growth,"S. cerevisiae deletion strains, locus YLR268W, strain sec22, stronger effect = lower value",0.992 (inactive)
same,normalized growth,"S. cerevisiae deletion strains, locus YLR320W, strain mms22, stronger effect = lower value",0.913 (inactive)
same,normalized growth,"S. cerevisiae deletion strains, locus YLR330W, strain CHS5, stronger effect = lower value",0.991 (inactive)
same,normalized growth,"S. cerevisiae deletion strains, locus YLR342W, strain FKS1 (second series), stronger effect = lower value",0.745 (active)
same,normalized growth,"S. cerevisiae deletion strains, locus YLR342W, strain FKS1, stronger effect = lower value",0.88 (active)
same,normalized growth,"S. cerevisiae deletion strains, locus YLR357W, strain rsc2, stronger effect = lower value",0.987 (inactive)
same,normalized growth,"S. cerevisiae deletion strains, locus YLR370C, strain arc18, stronger effect = lower value",0.931 (inactive)
same,normalized growth,"S. cerevisiae deletion strains, locus YLR371W, strain rom2, stronger effect = lower value",1.02 (inactive)
same,normalized growth,"S. cerevisiae deletion strains, locus YLR384C, strain iki3, stronger effect = lower value",0.988 (inactive)
same,normalized growth,"S. cerevisiae deletion strains, locus YLR418C, strain cdc73, stronger effect = lower value",0.978 (inactive)
same,normalized growth,"S. cerevisiae deletion strains, locus YML016C, strain PPZ1, stronger effect = lower value",0.989 (inactive)
same,normalized growth,"S. cerevisiae deletion strains, locus YML032C, strain rad52, stronger effect = lower value",0.941 (inactive)
same,normalized growth,"S. cerevisiae deletion strains, locus YML120C, strain ndi1, stronger effect = lower value",0.953 (inactive)
same,normalized growth,"S. cerevisiae deletion strains, locus YML124C, strain tub3, stronger effect = lower value",1.02 (inactive)
same,normalized growth,"S. cerevisiae deletion strains, locus YMR058W, strain fet3, stronger effect = lower value",0.905 (inactive)
same,normalized growth,"S. cerevisiae deletion strains, locus YMR078C, strain ctf18, stronger effect = lower value",1.02 (inactive)
same,normalized growth,"S. cerevisiae deletion strains, locus YMR125W, strain sto1, stronger effect = lower value",0.97 (inactive)
same,normalized growth,"S. cerevisiae deletion strains, locus YMR129W, stronger effect = lower value",0.985 (inactive)
same,normalized growth,"S. cerevisiae deletion strains, locus YMR205C, strain PFK2, stronger effect = lower value",0.961 (inactive)
same,normalized growth,"S. cerevisiae deletion strains, locus YMR223W, strain ubp8, stronger effect = lower value",0.947 (inactive)
same,normalized growth,"S. cerevisiae deletion strains, locus YMR231W, strain pep5, stronger effect = lower value",1 (inactive)
same,normalized growth,"S. cerevisiae deletion strains, locus YMR263W, strain SAP30, stronger effect = lower value",0.962 (inactive)
same,normalized growth,"S. cerevisiae deletion strains, locus YMR307W, strain GAS1, stronger effect = lower value",0.955 (inactive)
same,normalized growth,"S. cerevisiae deletion strains, locus YNL067W, strain RPL9B, stronger effect = lower value",0.923 (inactive)
same,normalized growth,"S. cerevisiae deletion strains, locus YNL071W, strain lat1, stronger effect = lower value",0.996 (inactive)
same,normalized growth,"S. cerevisiae deletion strains, locus YNL128W, strain TEP1, stronger effect = lower value",0.951 (inactive)
same,normalized growth,"S. cerevisiae deletion strains, locus YNL153C, strain GIM3, stronger effect = lower value",0.938 (inactive)
same,normalized growth,"S. cerevisiae deletion strains, locus YNL183C, strain NPR1, stronger effect = lower value",0.895 (inactive)
same,normalized growth,"S. cerevisiae deletion strains, locus YNL209W, strain ssb2, stronger effect = lower value",0.963 (inactive)
same,normalized growth,"S. cerevisiae deletion strains, locus YNL233W, strain BNI4, stronger effect = lower value",0.877 (inactive)
same,normalized growth,"S. cerevisiae deletion strains, locus YNL248C, strain rpa49, stronger effect = lower value",0.906 (inactive)
same,normalized growth,"S. cerevisiae deletion strains, locus YNL250W, strain rad50, stronger effect = lower value",1.03 (inactive)
same,normalized growth,"S. cerevisiae deletion strains, locus YNL271C, strain bni1, stronger effect = lower value",1.01 (inactive)
same,normalized growth,"S. cerevisiae deletion strains, locus YNL298W, strain CLA4, stronger effect = lower value",1.01 (inactive)
same,normalized growth,"S. cerevisiae deletion strains, locus YNL307C, strain MCK1, stronger effect = lower value",0.974 (inactive)
same,normalized growth,"S. cerevisiae deletion strains, locus YNL322C, strain KRE1 (second series), stronger effect = lower value",1.01 (inactive)
same,normalized growth,"S. cerevisiae deletion strains, locus YNL322C, strain KRE1, stronger effect = lower value",1.01 (inactive)
same,normalized growth,"S. cerevisiae deletion strains, locus YNR049C, strain mso1, stronger effect = lower value",0.998 (inactive)
same,normalized growth,"S. cerevisiae deletion strains, locus YNR052C, strain pop2, stronger effect = lower value",0.921 (inactive)
same,normalized growth,"S. cerevisiae deletion strains, locus YOL006C, strain TOP1, stronger effect = lower value",0.605 (inactive)
same,normalized growth,"S. cerevisiae deletion strains, locus YOL012C, strain htz1",0.888 (inactive)
same,normalized growth,"S. cerevisiae deletion strains, locus YOL147C, strain pex11, stronger effect = lower value",1.01 (inactive)
same,normalized growth,"S. cerevisiae deletion strains, locus YOR001W, strain rrp6, stronger effect = lower value",0.92 (inactive)
same,normalized growth,"S. cerevisiae deletion strains, locus YOR061W, strain CKA2, stronger effect = lower value",0.994 (inactive)
same,normalized growth,"S. cerevisiae deletion strains, locus YOR069W, strain VPS5, stronger effect = lower value",0.995 (inactive)
same,normalized growth,"S. cerevisiae deletion strains, locus YOR070C, strain gyp1, stronger effect = lower value",0.985 (inactive)
same,normalized growth,"S. cerevisiae deletion strains, locus YOR080W, strain dia2, stronger effect = lower value",0.971 (inactive)
same,normalized growth,"S. cerevisiae deletion strains, locus YOR083W, strain WHI5, stronger effect = lower value",0.913 (inactive)
same,normalized growth,"S. cerevisiae deletion strains, locus YOR106W, strain vam3, stronger effect = lower value",0.906 (inactive)
same,normalized growth,"S. cerevisiae deletion strains, locus YOR136W, strain idh2, stronger effect = lower value",1.01 (inactive)
same,normalized growth,"S. cerevisiae deletion strains, locus YOR144C, strain elg1, stronger effect = lower value",1.02 (inactive)
same,normalized growth,"S. cerevisiae deletion strains, locus YOR184W, strain ser1, stronger effect = lower value",1.01 (inactive)
same,normalized growth,"S. cerevisiae deletion strains, locus YOR231W, strain MKK1, stronger effect = lower value",0.979 (inactive)
same,normalized growth,"S. cerevisiae deletion strains, locus YOR265W, strain rbl2, stronger effect = lower value",0.975 (inactive)
same,normalized growth,"S. cerevisiae deletion strains, locus YOR270C, strain vph1, stronger effect = lower value",0.72 (active)
same,normalized growth,"S. cerevisiae deletion strains, locus YOR290C, strain snf2, stronger effect = lower value",0.975 (inactive)
same,normalized growth,"S. cerevisiae deletion strains, locus YOR316C, strain cot1, stronger effect = lower value",1.03 (inactive)
same,normalized growth,"S. cerevisiae deletion strains, locus YPL051W, strain arl3, stronger effect = lower value",0.904 (active)
same,normalized growth,"S. cerevisiae deletion strains, locus YPL055C, strain LGE1, stronger effect = lower value",0.954 (inactive)
same,normalized growth,"S. cerevisiae deletion strains, locus YPL078C, strain atp4, stronger effect = lower value",0.944 (inactive)
same,normalized growth,"S. cerevisiae deletion strains, locus YPL106C, strain sse1, stronger effect = lower value",0.975 (inactive)
same,normalized growth,"S. cerevisiae deletion strains, locus YPL240C, strain hsp82, stronger effect = lower value",0.98 (inactive)
same,normalized growth,"S. cerevisiae deletion strains, locus YPL241C, strain CIN2, stronger effect = lower value",0.995 (inactive)
same,normalized growth,"S. cerevisiae deletion strains, locus YPL256C, strain CLN2, stronger effect = lower value",0.969 (inactive)
same,normalized growth,"S. cerevisiae deletion strains, locus YPR119W, strain clb2, stronger effect = lower value",1.02 (inactive)
same,normalized growth,"S. cerevisiae deletion strains, locus YPR141C, strain kar3, stronger effect = lower value",1.02 (inactive)
same,normalized growth,"S. cerevisiae deletion strains, locus YPR163C, strain tif3, stronger effect = lower value",0.928 (inactive)
same,normalized growth,"S. cerevisiae deletion strains, locus YPR167C, strain met16, stronger effect = lower value",1 (inactive)
same,normalized growth,"S. cerevisiae deletion strains, strain wtn01, stronger effect = lower value",0.978 (inactive)
same,normalized growth,"S. cerevisiae strains, strain wild type, stronger effect = lower value",0.955 (inactive)
